This passage reports outcome and AC50 results from PubChem BioAssay (EPA / NIEHS).

Active and inactive are the calls of the source. How the source made its calls: active means hit-call score of the fitted dose curve at least 0.9, where 1 is the maximum; inactive means score below 0.9.

The nature of the test: CCTE_Shafer_MEA_acute_burst_number: CCTE's Neural Acute Assay for Single-Electrode Bursts, Shafer Lab (AID 2284013). The method, then: CCTE_Shafer_MEA_acute assay is conducted using Axion Biosystems 48 well microelectrode array (MEA) plates and Maestro recording system. Each well of the MEA plate contains a grid of 16 microelectrodes embedded in the culture surface. Electrically active cells, such as neurons, can be cultured over the electrodes, and electrical activity in these cells can be recorded extracellularly. The spontaneous firing of neurons is captured from each electrode on a microsecond timescale providing both temporally and spatially precise data. […] The CCTE_Shafer_MEA_acute assay uses primary cultures of rat cortical neurons. As these cultures mature over time, neural networks develop functional activity and form cohesive networks in which electrical activity can be highly coordinated. Baseline 40-minute recordings are made on days post-plating 13 or 15, followed by a secondary 40-minute recording after chemical exposure.CCTE_Shafer_MEA_acute_burst_number is a component of the CCTE_Shafer_MEA_acute assay. It measures the total number of single-electrode bursts (temporally-clustered groups of action potential firing) during a recording in a microelectrode array (MEA) using Axion Biosystems Maestro 768 channel amplifier with the AxIS adaptive spike detector. The recordings before and after chemical treatment are used to calculate a percent change in the burst number in each well.Data from the assay component CCTE_Shafer_MEA_acute_burst_number was analyzed into 1 assay endpoint. This assay endpoint, CCTE_Shafer_MEA_acute_burst_number, was analyzed in the negative analysis fitting direction relative to DMSO as the negative control and baseline of activity. Using a type of functional reporter, gain or loss-of-signal activity can be used to understand electrical activity.
Spontaneous activity in the cortical cultures was recorded using an Axion Biosystems Maestro 768 channel amplifier and Axion Integrated Studios (AxIS) v1.8 (or later) software. The amplifier recorded from all channels simultaneously (gain = 1200 x; sampling rate = 12.5 kHz/channel): raw signals were filtered with a Butterworth band-pass filter (300-5000 Hz), which filters out slower local field potentials leaving only fast potentials, i.e., "spikes", arising from extracellular currents associated with action potentials (Pine 2006; Wheeler and Nam 2011). On-line spike detection of filtered signals was conducted with the AxIS adaptive spike detector, using a threshold of 8x the root mean squared (rms) noise on each channel. Any electrodes with rms noise levels greater than 5 uV were grounded (e.g., no data were recorded). Once grounded, an electrode was grounded for the duration of the experiment. All recordings were conducted at 37 C. Wells were deemed usable if on the day of the exposure >/= 10 electrodes were active (defined as >/= 5 spikes/min). On DIV 13 or 15, a minimum of three wells from one cortical culture preparation were treated with each compound (0.03-40 uM). Prior to recording baseline activity, each mwMEA plate was placed in the Maestro at 37 C and allowed to sit for 20 min while firing rates stabilized. Baseline activity (40 min) was recorded before the addition of each compound. An additional 40 min of spontaneous activity was recorded in the presence of each compound. Changes in network parameters relative to baseline were assessed following compound treatment.
For `CC(C)(c1ccccc1)c1ccc(O)c(C(C)(C)c2ccccc2)c1`, the result was inactive.

For the molecule `CC(C)(OO)c1ccccc1`, the call was inactive.

In the case of `CC(=O)[O][Hg][c]1ccccc1`, the AC50 is 0.91 µM (active).

Turning to `CC(=O)OC(c1ccccc1)C(Cl)(Cl)Cl` (centres undefined), the result was inactive.

Consider `CC(C)(C)c1cc(O)ccc1O`, for which the call was inactive.

On to `CCC(C)(C)c1ccc(O)c(C(C)(C)CC)c1`, for which the AC50 was 5.29 µM (active).

As to `O=C(O)C(F)(F)C(F)(F)C(F)(F)C(F)(F)C(F)(F)C(F)(F)C(F)(F)C(F)(F)C(F)(F)C(F)(F)F`, the molecule was classed as inactive.

Consider `CCCCCCCCc1ccc(O)cc1`, for which the concentration at half-maximal activity (AC50) is 2.53 µM (active).

For `O=C(Nc1ccc2[nH]ccc2c1)c1cc2cc(F)ccc2n1Cc1cccc(F)c1`, the molecule was classed as inactive.

For the molecule `C=C(C)C(=O)[O][Sn]([CH2]CCC)([CH2]CCC)[CH2]CCC`, the half-maximal activity concentration (AC50) is 0.0118 µM (active).

On to `CCOP(=S)(OCC)SCSP(=S)(OCC)OCC`, for which the molecule was called inactive.

Take `ClC1(Cl)C2(Cl)C3(Cl)C4(Cl)C(Cl)(Cl)C5(Cl)C3(Cl)C1(Cl)C5(Cl)C24Cl` (centres undefined): the molecule was called inactive.

On to `CC(C)(C)CC(C)(C)c1ccc(O)cc1`, for which the call was inactive.

For `CCC(=O)C(CC(C)N(C)C)(c1ccccc1)c1ccccc1` (centres undefined), the molecule was classed as inactive.

On to `CCN1CCC2(CC1)COc1cc3c(cc12)N(C(=O)c1ccc(-c2ccc(-c4nnc(C)o4)cc2C)cc1)CC3`, for which the molecule was classed as inactive.

`O=C1C2(Cl)C3(Cl)C4(Cl)C(Cl)(Cl)C5(Cl)C3(Cl)C1(Cl)C5(Cl)C24Cl` (centres undefined): the AC50 is 3.27 µM (active).

In the case of `COC(=O)Cc1ccccc1`, the result was inactive.

As for `C[C@]12CCC(=O)C[C@@H]1CC[C@@H]1[C@@H]2CC[C@]2(C)[C@@H](O)CC[C@@H]12`, the molecule was called inactive.

For `O=C(O)C(Cl)(Cl)Cl`, the molecule was classed as inactive.

The AC50 is the midpoint of the concentration-response curve, whichever way the signal moves.
